Laboratory results reported in PubChem BioAssay (NCATS).
Inconclusive results are not listed. Values without a mark were called inactive. Calls follow the shape of the dose curve; as a rule, active = well fitted cell-killing curve with a large enough effect; inconclusive = small, poorly fitted or top-dose-only effect, or effect the other way; inactive = flat fitted curve, though single readings scatter.

Assay: S16 Schwann cell viability assay (CellTiter-Glo assay) (AID 624031);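 also: native untransfected S16 rat Schwann cells; cellular ATP luminescence as a viability measure; plate controls were DMSO-treated cells for no effect and cell-free wells for full effect; nearly all actives have a fitted effect of over 70% in size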
Settings: S16 rat Schwann cells viability, 24 h; series mostly up to 57.5 µM; activity change, negative = cytotoxicity: at the top concentration
In short: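 Parental S16 cells, 24 h compound, 37 °C. ATP-luminescence viability; DMSO = 0% activity, empty wells as reference; curves classified by fit quality and efficacy.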

**Q.** For `CCCCCCCCCCCCCCCC(=O)OC[C@H](O)[C@H]1OC[C@@H](O)[C@@H]1O`, which “activity change, negative = cytotoxicity” value is on record?
**A.** Its value is -0.39%.

**Q.** With `CCCCC(=O)OCC(=O)[C@]1(O)Cc2c(O)c3c(c(O)c2[C@H](OC2CC(NC(=O)C(F)(F)F)C(O)C(C)O2)C1)C(=O)c1c(OC)cccc1C3=O` (stereo partly drawn) as the molecule, how does the “activity change, negative = cytotoxicity” value read?
**A.** The value was -1.45%.

**Q.** With `C[C@H]1OC(OC2C(O)[C@@H](O)C(OC3C(O)[C@@H](O)C(O)O[C@@H]3CO)O[C@@H]2CO)[C@H](O)C(O)C1N[C@H]1C=C(CO)[C@@H](O)[C@H](O)C1O` (stereo partly drawn) as the molecule, how does the “activity change, negative = cytotoxicity” value read?
**A.** Its value is 2.32%.

**Q.** For `NC(=O)c1ncn(C2OC(CO)C(O)C2O)c1N` (stereo not drawn), which “activity change, negative = cytotoxicity” value is on record?
**A.** Its value is 18.3%.

**Q.** With `CN(C)CC/C=C1\c2ccccc2COc2ccc(CC(=O)O)cc21` as the molecule, how does the “activity change, negative = cytotoxicity” value read?
**A.** The value was 8.31%.

**Q.** For `CCCC(=O)O[C@]1(C(=O)COC(C)=O)CC[C@H]2C3C[C@H](F)C4=CC(=O)C=CC4(C)[C@@]3(F)[C@@H](O)CC21C` (stereo partly drawn), which “activity change, negative = cytotoxicity” value is on record?
**A.** Its value is -3.32%.

**Q.** Which “activity change, negative = cytotoxicity” value does the source give for `OCCN1CC(O)C(O)C(O)C1CO` (stereo not drawn) here?
**A.** Its value is -16.6%.

**Q.** Which “activity change, negative = cytotoxicity” value does the source give for `C[n+]1c2cc(N)ccc2cc2ccc(N)cc21` here?
**A.** The value was 16.7%.

**Q.** Which “activity change, negative = cytotoxicity” value does the source give for `O=C(OC[C@@H]1O[C@@](O)(COC(=O)c2cccnc2)[C@H](OC(=O)c2cccnc2)[C@H]1OC(=O)c1cccnc1)c1cccnc1` here?
**A.** Its value is 2.64%.

**Q.** Which “activity change, negative = cytotoxicity” value does the source give for `COc1cccc(OC)c1C(=O)NC1C(=O)N2C1SC(C)(C)C2C(=O)O` (stereo not drawn) here?
**A.** The value was 20%.

**Q.** For `NC[C@@H]1O[C@H](OC2[C@@H](CO)O[C@@H](OC3[C@H](O)[C@H](N)C[C@H](N)[C@H]3OC3O[C@H](CO)[C@@H](O)[C@H](O)[C@@H]3N)[C@H]2O)C(N)[C@H](O)[C@@H]1O` (stereo partly drawn), which “activity change, negative = cytotoxicity” value is on record?
**A.** Its value is -4.24%.

**Q.** With `Cc1ccc(S(=O)(=O)NC(=O)NC(C)Cc2ccccc2)cc1` (stereo not drawn) as the molecule, how does the “activity change, negative = cytotoxicity” value read?
**A.** Its value is -4.1%.

**Q.** For `OCCOC[C@H]1O[C@H](OCCO)[C@H](OCCO)[C@@H](OCCO)[C@@H]1OCCO` (tested in a mixture with another compound), which “activity change, negative = cytotoxicity” value is on record?
**A.** Its value is -8.26%.
